Residual activity data for 3 compounds are collected here from ChEMBL document CHEMBL2218924, “A broad activity screen in support of a chemogenomic map for kinase signalling research and drug discovery” (Biochem J, 2013).

Molecules are shown by their SMILES.

The target in assay [1] is Homeodomain-interacting protein kinase 3 (Homo sapiens) (UniProt Q9H422). Particulars: at 10 µM; call rule not given here.
The target in assay [2] is T1, Serine/threonine-protein kinase haspin (Homo sapiens) (UniProt Q8TF76).
T1 sequence (whole entry): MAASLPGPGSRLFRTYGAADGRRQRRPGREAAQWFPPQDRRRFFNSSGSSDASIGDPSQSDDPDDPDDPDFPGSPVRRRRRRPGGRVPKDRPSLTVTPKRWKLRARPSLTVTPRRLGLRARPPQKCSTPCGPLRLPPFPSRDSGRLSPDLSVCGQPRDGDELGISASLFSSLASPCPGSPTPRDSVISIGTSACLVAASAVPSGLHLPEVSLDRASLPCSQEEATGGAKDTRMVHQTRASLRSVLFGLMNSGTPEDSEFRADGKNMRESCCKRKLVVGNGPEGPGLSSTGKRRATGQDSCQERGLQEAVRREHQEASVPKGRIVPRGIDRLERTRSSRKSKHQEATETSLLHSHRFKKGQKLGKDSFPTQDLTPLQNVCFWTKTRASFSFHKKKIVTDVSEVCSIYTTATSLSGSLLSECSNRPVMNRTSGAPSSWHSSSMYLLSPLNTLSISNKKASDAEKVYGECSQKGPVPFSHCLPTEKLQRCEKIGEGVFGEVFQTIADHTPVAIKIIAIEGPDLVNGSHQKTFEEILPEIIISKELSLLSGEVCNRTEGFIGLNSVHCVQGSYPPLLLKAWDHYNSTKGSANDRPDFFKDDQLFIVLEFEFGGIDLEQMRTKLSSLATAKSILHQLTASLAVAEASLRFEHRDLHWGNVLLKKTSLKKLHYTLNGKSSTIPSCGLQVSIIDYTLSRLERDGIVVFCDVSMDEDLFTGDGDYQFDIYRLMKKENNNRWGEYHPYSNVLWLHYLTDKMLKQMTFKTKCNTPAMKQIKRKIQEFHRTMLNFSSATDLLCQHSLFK
Particulars: at 1 µM.

The target in assay [3] is T1, Serine/threonine-protein kinase haspin (Homo sapiens). Particulars: at 10 µM.
In assay [4] the target is Tyrosine-protein kinase HCK (Homo sapiens) (UniProt P08631). Particulars: at 1 µM.
Tyrosine-protein kinase HCK (Homo sapiens), sequence (P08631 2-526 limits assumed): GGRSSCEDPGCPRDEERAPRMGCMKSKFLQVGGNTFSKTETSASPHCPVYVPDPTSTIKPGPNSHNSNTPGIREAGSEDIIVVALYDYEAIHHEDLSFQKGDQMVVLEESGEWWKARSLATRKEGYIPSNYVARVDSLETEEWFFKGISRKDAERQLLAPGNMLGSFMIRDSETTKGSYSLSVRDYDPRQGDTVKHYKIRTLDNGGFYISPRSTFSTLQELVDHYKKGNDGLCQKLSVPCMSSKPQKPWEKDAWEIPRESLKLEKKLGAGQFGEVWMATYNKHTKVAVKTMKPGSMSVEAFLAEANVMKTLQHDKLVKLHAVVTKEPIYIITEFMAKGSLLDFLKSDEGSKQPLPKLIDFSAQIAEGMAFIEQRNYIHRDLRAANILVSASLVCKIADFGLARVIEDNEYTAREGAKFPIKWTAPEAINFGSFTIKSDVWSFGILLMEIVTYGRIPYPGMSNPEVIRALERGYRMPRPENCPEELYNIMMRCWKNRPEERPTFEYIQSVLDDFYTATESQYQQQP
Assay [5] shares this target. Particulars: at 10 µM.
For assay [6] the target is unchanged. Particulars: at 1 µM. The source holds these as a separate data set.
Assay [7] shares this target. Particulars: at 10 µM. This is another data set of the same source.
Assay [8] addresses Insulin-like growth factor 1 receptor (Homo sapiens) (UniProt P08069). Particulars: at 1 µM.
For assay [9] the target is unchanged. Particulars: at 10 µM.
Assay [10] addresses T2, Protein kinase C zeta type (Homo sapiens) (UniProt Q05513).
T2 sequence (whole entry): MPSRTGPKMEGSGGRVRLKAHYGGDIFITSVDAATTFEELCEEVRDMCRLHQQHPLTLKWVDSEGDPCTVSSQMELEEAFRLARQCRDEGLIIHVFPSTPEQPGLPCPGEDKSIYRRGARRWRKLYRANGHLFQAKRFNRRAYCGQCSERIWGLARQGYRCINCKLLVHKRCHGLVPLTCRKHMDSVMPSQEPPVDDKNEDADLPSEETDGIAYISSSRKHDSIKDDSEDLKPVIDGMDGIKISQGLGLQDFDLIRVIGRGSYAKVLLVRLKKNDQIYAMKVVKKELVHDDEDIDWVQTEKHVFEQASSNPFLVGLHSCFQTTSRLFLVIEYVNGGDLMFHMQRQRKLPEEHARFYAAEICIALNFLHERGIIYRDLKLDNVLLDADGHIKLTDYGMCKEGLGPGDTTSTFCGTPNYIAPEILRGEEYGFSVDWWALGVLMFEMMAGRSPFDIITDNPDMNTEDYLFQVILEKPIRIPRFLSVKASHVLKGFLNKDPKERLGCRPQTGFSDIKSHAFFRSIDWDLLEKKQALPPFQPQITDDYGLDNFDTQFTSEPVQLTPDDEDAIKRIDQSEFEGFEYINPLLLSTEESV
Particulars: at 10 µM.

In assay [11] the target is Protein kinase C eta type (Homo sapiens) (UniProt P24723). Particulars: at 1 µM.
Protein kinase C eta type (Homo sapiens), sequence (P24723 whole entry): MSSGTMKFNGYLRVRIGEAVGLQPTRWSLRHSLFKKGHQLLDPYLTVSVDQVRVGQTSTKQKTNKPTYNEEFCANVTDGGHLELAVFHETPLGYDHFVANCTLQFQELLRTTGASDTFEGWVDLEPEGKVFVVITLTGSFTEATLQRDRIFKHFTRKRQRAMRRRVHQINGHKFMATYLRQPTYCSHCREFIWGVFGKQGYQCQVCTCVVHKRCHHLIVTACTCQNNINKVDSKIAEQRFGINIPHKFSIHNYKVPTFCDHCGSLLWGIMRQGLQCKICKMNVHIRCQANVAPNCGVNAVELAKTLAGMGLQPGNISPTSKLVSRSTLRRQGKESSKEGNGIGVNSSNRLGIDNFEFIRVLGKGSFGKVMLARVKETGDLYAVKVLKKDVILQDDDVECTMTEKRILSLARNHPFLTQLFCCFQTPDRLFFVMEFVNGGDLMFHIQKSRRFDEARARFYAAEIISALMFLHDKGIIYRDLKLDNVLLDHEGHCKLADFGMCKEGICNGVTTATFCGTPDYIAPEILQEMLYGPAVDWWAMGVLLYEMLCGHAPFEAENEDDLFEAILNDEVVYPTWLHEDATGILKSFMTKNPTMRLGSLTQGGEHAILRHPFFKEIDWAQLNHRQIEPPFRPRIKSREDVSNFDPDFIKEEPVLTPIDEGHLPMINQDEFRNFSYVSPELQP
The target is the same in assay [12]. Particulars: at 10 µM.
The target in assay [13] is Protein kinase C theta type (Homo sapiens) (UniProt Q04759). Particulars: at 1 µM.
Protein kinase C theta type (Homo sapiens), sequence (Q04759 whole entry, looked up): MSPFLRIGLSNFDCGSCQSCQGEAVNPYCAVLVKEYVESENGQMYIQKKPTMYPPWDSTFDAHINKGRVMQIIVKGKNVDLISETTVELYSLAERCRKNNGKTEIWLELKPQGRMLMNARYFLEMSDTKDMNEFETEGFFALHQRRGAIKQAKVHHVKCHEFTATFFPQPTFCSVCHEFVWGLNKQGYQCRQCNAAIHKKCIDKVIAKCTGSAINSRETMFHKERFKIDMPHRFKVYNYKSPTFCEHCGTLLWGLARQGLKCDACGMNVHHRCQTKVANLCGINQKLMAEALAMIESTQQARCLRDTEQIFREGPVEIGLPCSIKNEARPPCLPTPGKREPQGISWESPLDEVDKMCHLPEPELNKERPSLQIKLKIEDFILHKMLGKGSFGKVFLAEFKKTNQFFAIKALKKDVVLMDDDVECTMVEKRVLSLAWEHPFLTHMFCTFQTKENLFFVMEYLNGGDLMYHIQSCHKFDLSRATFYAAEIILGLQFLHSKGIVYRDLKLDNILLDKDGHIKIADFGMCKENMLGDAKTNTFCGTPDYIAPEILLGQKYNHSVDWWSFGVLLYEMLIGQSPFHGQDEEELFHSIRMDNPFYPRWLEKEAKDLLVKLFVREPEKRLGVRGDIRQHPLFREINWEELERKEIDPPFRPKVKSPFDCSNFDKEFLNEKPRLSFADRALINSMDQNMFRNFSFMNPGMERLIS
Assay [14] has the same target. Particulars: at 10 µM.
The target of assay [15] is T3, Protein kinase C iota type (Homo sapiens) (UniProt P41743).
T3 sequence (whole entry): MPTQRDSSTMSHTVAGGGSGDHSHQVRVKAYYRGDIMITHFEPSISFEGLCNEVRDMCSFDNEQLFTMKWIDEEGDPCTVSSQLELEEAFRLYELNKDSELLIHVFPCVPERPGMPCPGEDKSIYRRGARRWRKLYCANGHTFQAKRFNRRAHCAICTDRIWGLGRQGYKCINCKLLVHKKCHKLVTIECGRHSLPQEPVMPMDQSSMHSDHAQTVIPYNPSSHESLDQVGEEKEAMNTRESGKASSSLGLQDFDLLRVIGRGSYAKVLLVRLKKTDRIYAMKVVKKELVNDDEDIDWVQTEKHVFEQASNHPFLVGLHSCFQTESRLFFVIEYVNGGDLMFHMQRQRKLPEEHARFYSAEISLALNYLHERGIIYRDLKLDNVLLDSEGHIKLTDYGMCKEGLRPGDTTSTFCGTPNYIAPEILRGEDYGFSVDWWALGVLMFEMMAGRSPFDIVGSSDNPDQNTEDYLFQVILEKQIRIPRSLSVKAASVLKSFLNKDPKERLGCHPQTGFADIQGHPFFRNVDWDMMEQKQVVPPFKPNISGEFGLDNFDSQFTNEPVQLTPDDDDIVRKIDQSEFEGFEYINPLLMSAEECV
Particulars: at 1 µM.

Assay [16] deals with T3, Protein kinase C iota type (Homo sapiens). Particulars: at 10 µM.
For assay [17], the target named is T4, Serine/threonine-protein kinase D1 (Homo sapiens) (UniProt Q15139).
T4 sequence (whole entry): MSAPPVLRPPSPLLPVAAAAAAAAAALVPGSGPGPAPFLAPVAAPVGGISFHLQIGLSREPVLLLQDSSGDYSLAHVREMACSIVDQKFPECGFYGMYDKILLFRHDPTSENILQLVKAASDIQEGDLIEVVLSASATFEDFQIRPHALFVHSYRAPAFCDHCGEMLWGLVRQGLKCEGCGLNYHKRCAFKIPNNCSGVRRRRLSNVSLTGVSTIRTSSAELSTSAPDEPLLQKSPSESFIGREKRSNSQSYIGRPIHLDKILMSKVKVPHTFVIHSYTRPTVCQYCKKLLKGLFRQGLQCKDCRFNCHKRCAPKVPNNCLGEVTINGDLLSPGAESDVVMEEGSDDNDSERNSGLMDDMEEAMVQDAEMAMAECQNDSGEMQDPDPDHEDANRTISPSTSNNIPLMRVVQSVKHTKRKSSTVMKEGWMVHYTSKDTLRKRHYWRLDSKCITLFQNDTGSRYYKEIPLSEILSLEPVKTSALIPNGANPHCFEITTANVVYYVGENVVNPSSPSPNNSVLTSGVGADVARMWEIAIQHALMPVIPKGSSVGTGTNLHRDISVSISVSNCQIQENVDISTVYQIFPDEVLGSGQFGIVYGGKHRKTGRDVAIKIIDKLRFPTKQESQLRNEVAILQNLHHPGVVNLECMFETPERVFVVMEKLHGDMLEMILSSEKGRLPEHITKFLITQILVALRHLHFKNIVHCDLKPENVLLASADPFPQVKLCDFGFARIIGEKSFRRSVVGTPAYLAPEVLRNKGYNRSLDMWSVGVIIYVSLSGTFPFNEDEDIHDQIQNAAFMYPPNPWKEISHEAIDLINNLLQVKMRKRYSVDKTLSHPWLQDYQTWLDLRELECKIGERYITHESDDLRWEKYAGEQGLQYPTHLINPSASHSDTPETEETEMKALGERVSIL
Particulars: at 1 µM.

Assay [18] addresses T4, Serine/threonine-protein kinase D1 (Homo sapiens). Particulars: at 10 µM.
Assay [19] concerns the target T5, Serine/threonine-protein kinase D2 (Homo sapiens) (UniProt Q9BZL6).
T5 sequence (whole entry): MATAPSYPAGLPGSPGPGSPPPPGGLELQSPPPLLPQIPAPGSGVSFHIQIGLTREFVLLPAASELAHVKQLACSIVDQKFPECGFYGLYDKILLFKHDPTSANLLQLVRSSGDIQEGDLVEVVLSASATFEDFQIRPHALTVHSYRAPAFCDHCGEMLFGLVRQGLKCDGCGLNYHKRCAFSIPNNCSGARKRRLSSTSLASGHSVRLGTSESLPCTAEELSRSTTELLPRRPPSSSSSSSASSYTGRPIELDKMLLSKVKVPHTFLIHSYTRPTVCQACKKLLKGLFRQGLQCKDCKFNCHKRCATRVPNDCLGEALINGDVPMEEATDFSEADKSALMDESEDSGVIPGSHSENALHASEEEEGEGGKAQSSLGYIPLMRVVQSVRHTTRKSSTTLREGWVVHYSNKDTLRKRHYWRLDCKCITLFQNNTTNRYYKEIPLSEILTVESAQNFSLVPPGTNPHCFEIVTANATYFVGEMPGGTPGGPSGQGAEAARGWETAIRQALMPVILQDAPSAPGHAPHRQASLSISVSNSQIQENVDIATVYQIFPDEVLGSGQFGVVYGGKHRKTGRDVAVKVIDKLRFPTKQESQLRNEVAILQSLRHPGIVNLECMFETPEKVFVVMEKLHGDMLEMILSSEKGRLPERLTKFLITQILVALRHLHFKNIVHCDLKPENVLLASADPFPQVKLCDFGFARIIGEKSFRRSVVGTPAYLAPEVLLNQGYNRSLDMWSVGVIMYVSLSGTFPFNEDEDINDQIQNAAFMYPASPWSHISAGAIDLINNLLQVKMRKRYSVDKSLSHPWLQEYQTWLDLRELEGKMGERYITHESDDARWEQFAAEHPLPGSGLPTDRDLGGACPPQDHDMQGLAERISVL
Particulars: at 1 µM.

For assay [20], the target named is T5, Serine/threonine-protein kinase D2 (Homo sapiens). Particulars: at 10 µM.

Homeodomain-interacting protein kinase 3 (Homo sapiens), sequence (Q9H422 whole entry, looked up): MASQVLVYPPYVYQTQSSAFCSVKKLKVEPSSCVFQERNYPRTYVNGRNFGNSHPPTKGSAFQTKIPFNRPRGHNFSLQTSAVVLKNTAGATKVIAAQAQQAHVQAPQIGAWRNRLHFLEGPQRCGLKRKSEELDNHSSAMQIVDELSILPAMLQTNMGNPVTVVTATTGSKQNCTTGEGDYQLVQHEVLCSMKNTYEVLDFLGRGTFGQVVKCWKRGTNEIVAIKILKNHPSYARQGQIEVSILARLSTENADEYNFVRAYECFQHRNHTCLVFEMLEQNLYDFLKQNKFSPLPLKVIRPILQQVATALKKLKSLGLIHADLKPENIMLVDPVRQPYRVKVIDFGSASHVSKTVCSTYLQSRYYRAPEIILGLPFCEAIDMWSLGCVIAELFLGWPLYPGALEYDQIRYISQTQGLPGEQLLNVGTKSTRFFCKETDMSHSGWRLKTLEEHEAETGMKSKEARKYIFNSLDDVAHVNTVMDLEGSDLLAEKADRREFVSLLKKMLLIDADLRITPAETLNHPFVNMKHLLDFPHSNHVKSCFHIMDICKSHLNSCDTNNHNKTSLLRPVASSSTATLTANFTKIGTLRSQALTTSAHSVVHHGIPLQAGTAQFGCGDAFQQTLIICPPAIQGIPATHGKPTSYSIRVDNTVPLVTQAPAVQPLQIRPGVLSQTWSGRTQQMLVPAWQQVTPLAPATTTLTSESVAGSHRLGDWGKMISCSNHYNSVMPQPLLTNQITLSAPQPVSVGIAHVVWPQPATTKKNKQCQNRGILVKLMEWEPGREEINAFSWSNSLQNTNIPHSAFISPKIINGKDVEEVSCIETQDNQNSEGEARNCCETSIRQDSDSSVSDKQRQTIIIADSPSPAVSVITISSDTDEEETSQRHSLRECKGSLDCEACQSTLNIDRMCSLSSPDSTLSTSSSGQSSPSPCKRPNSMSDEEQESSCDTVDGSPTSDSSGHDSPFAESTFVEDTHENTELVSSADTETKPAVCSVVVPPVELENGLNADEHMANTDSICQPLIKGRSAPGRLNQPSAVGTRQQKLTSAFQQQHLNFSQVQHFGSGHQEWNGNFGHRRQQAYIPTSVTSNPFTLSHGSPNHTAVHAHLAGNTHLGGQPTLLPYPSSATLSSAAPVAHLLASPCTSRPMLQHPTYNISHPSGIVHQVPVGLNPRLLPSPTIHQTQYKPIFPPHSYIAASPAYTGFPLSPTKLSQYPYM
Insulin-like growth factor 1 receptor (Homo sapiens), sequence (P08069 31-736 limits assumed): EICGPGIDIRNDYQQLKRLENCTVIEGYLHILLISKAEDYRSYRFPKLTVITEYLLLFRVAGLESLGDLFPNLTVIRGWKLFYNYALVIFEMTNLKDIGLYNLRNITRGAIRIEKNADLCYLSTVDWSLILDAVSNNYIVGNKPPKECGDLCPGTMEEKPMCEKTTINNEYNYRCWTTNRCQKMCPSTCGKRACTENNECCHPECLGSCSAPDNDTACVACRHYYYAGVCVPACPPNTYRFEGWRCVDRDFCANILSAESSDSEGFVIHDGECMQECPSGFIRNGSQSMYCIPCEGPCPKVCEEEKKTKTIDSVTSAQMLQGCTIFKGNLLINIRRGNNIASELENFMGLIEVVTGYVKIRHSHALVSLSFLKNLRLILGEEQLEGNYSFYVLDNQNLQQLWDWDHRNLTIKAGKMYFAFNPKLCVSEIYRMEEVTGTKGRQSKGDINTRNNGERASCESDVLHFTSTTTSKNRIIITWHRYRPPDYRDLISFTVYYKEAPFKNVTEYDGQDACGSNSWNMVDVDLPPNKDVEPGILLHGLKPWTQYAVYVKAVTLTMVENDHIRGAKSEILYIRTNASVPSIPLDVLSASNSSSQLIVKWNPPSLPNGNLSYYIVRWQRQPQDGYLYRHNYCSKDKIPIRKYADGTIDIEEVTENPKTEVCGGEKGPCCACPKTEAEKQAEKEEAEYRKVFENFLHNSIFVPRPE
Insulin-like growth factor 1 receptor (Homo sapiens), sequence (P08069 741-1367 limits assumed): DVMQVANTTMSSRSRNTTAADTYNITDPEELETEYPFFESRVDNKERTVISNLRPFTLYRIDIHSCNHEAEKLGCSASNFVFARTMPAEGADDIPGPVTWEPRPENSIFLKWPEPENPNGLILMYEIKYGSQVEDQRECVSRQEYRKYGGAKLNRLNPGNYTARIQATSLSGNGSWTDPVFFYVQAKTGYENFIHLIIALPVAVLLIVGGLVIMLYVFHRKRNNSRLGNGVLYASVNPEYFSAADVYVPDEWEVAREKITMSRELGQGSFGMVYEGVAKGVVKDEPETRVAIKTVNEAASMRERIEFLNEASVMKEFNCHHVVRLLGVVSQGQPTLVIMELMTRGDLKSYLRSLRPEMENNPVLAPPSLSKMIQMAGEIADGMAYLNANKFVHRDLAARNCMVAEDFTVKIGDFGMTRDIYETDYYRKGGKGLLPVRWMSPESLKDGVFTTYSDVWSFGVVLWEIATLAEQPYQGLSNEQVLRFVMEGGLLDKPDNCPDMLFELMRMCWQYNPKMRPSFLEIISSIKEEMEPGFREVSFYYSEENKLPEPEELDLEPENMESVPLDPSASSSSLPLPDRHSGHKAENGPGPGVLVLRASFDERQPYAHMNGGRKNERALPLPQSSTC

By residual activity is commonly meant the signal under treatment as a percentage of the control signal. As for `CC(C)n1cnc2/c(=N/c3cccc(Cl)c3)nc(NCCO)[nH]c21`, the residual activity in assay [1] turned out to be 83%; in assay [2] it was 80%; in [3], 58%; in [4], 41%; in [5] it was 13%; in assay [6] it was 57%. Also, the residual activity in [7] turned out to be 13%; in assay [8], 103%; in assay [9] it was 105%; in assay [10] it was 102%; in [11] it was 87%; in assay [12], 75%. Further, the residual activity in assay [13] is 69%; in [14], 35%; in assay [15] it was 110% (inactive); in assay [16], 103%; in [17], 77%; in assay [18], 57%. For the same compound, the figures for the residual activity in [19] and in [20] were 96% and 93%, respectively.

Take `CN(C)c1ccc(/C=C2\C(=O)Nc3ccccc32)cc1`: the residual activity in assay [1] was 94%; in assay [2], 83%; in assay [3] it was 46%; in assay [4], 76%; in assay [5] it was 32%; in [6] it was 102%. Moreover, the residual activity turned out to be 77% in assay [7]; 146% in [8]; 139% in [9]; 101% in [10]; 102% in assay [11]; 93% in assay [12]. The residual activity in [13] is 117%; in [14], 85%; in [15], 92% (inactive); in assay [16], 78%; in [17], 96%; in assay [18] it was 81%. Besides, the residual activity in assay [19] is 103%; in assay [20], 114%.

As to `O=c1cc(-c2cccc3c2Sc2ccccc2S3)oc(N2CCOCC2)c1`, the residual activity came out at 104% in assay [1]; 94% in [2]; 98% in assay [3]; 96% in assay [4]; 82% in assay [5]; 101% in assay [6]. Also, the residual activity in [7] came to 100%; in [8] it was 100%; in assay [9], 113%; in [10], 100%; in [11], 107%; in assay [12], 101%. Also, the residual activity is 97% in assay [13]; 91% in assay [14]; 117% (inactive) in assay [15]; 102% in assay [16]; 86% in assay [17]; 80% in assay [18]. The figures for the residual activity in [19] and in [20] were 106% and 103%, respectively.
